Inconclusive results are not listed. Where a call stands in place of a potency, no number is given. Calls of active or inactive are those of the source. The call rests on the fitted dose curve; in most records, active means well fitted curve in the direction sought with a large enough effect; inconclusive means small, poorly fitted or top-dose-only effect, or another doubt; inactive means no such curve, though single readings can be large; an effect the other way counts as inactive or inconclusive.
Test: qHTS for Inhibitors of Plasmodium falciparum (GB4) proliferation (AID 504315); further: nearly all actives have a fitted effect of over 50% in size
Conditions: P. falciparum GB4 in erythrocytes, SYBR Green DNA, 72 h; series mostly up to 6.7 µM
Procedure, shortened: (§1)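 Parasite growth measured as SYBR Green DNA fluorescence (ex 485, em 535 nm) after overnight lysis following 72 h culture at 37 °C, 0.3% parasitemia, 2.5% hematocrit. Values normalized against DMSO and 0.29 uM artemisinin controls, with plate-stack correction.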

Row | SMILES | Potency
1 | COC(=O)[C@@H]1[C@H](CCc2ccccc2)NC(=O)N(Cc2ccccc2)[C@@H]1C | inactive
2 | COC(=O)C1=C(C(=O)OC)[C@@H]2N(C)c3ccccc3[C@@]23C[C@@H](C(=O)OC)N(S(=O)(=O)c2ccc(C)cc2)C3=N1 | inactive
3 | COc1ccc(N2C=C3C(=O)C(C)(OC(=O)CCc4ccccc4)C(=O)C=C3C=C2c2ccc(C#N)cc2)cc1 (stereo unspecified) | inactive
4 | CC1(OC(=O)c2ccc(Cl)nc2)C(=O)C=C2C=C(C3CC3)OC=C2C1=O (stereo unspecified) | inactive
5 | COC(=O)CCCC1=CC2=CC(=O)C(C)(OC(=O)c3cccs3)C(=O)C2=CN1CCCCO (stereo unspecified) | inactive
6 | COCCN1C(=O)N[C@@H](c2ccccc2)[C@@H](C(=O)OC)[C@H]1C | inactive
7 | COCCN1C=C2C(=O)C(C)(OC(=O)CCC(=O)OC)C(=O)C(Br)=C2C=C1c1ccc(OC)cc1 (stereo unspecified) | inactive

Test: qHTS for Inhibitors of Plasmodium falciparum (7G8) proliferation (AID 504316); further: nearly all actives have a fitted effect of over 65% in size
Conditions: P. falciparum 7G8 in erythrocytes, SYBR Green DNA, 72 h; series mostly up to 6.7 µM
Procedure, shortened: as §1

Row | SMILES | Potency
8 | COC(=O)C1=C(C(=O)OC)[C@@H]2N(C)c3ccc(OC)cc3[C@@]23C[C@@H](C(=O)OC)N(C(=O)C2CCC2)C3=N1 | inactive
9 | CC#CCN1C(=O)N[C@@H](c2ccccc2)C(C(=O)OC)=C1C | inactive
10 | COCCN1C(=O)N(C)[C@@H](c2ccccc2)C(C(C)=O)=C1C | inactive
11 | COC(=O)C1=C(C(=O)OC)[C@@H]2N(C)c3ccccc3[C@@]23C[C@@H](CO)N=C3N1 | inactive
12 | COc1ccc(C2=CC3=C(Br)C(=O)C(C)(OC(=O)c4cnc5ccccc5n4)C(=O)C3=CO2)cc1 (stereo unspecified) | inactive
13 | COC(=O)N[C@H](CC(C)=O)c1ccc(Cl)cc1 | inactive
14 | CC(C)OCCCN1C=C2C(=O)C(C)(OC(=O)CCc3ccccc3)C(=O)C=C2C=C1c1ccc(C#N)cc1 (stereo unspecified) | inactive
15 | CCOC(=O)CNC(=O)O[C@@H]1C(=O)c2cc(OC)ccc2O[C@H]1c1ccc(OC)c(Br)c1 | inactive
16 | COC/C=C/C1=CC2=CC(=O)C(C)(OC(=O)c3cnc4ccccc4n3)C(=O)C2=CN1CC(C)C (stereo unspecified) | inactive
17 | CC1(OC(=O)CCc2ccccc2)C(=O)C=C2C=C(c3ccc(C#N)cc3)N(C3CC3)C=C2C1=O (stereo unspecified) | inactive
18 | COC/C=C/C1=CC2=CC(=O)C(C)(OC(=O)c3cnc4ccccc4n3)C(=O)C2=CN1c1ccccc1 (stereo unspecified) | inactive
19 | CC[C@H](C)[C@@H](NC(=O)O[C@@H]1C(=O)c2cc(Br)ccc2O[C@H]1c1cccc(OC)c1)C(=O)OC | inactive
20 | COC(=O)CCC(=O)OC1(C)C(=O)C2=CN(CC(C)C)C(c3ccc(OC)cc3)=CC2=C(Br)C1=O (stereo unspecified) | inactive
21 | CCOC(=O)CN1C(=O)NC(c2cccc(C(F)(F)F)c2)C(C(C)=O)=C1C (stereo unspecified) | inactive
22 | CCOC(=O)CN1C(=O)N[C@@H](c2cccs2)C(C(=O)OC)=C1C | inactive
23 | CCN1C(=O)NC(c2ccc(Br)cc2)C(C(=O)OC)=C1C (stereo unspecified) | inactive
24 | COC(=O)C1=C(C)N(Cc2ccccc2)C(=O)N[C@H]1c1ccc(Br)cc1 | inactive
25 | CC1(OC(=O)CCc2ccccc2)C(=O)C=C2C=C3CCCN3C=C2C1=O (stereo unspecified) | inactive
26 | COC(=O)CCCC1=CC2=CC(=O)C(C)(OC(=O)c3cccs3)C(=O)C2=CN1c1ccc(CO)cc1 (stereo unspecified) | inactive
27 | COC(=O)C1=C(C(=O)OC)[C@@H]2N(Cc3ccccc3)c3ccccc3[C@@]23C[C@@H](C(=O)OC)N(C(=O)NCCBr)C3=N1 | inactive
28 | COC(=O)C1=C(C(=O)OC)[C@@H]2N(C)c3ccccc3[C@@]23C[C@@H](CO)N(C(=O)c2ccco2)C3=N1 | inactive
29 | COC(=O)C1=C(C)N(Cc2ccccc2)C(=O)N[C@H]1c1cccs1 | inactive
30 | COC/C=C/C1=CC2=CC(=O)C(C)(OC(=O)c3cnc4ccccc4n3)C(=O)C2=CN1C1CCCCC1 (stereo unspecified) | inactive
31 | CC(C)C(=O)N[C@@H]1CCCN1C(=O)C=Cc1ccccc1 | inactive
32 | CCCCC1=CC2=C(c3ccco3)C(=O)C(C)(OC(=O)c3ccc(OC)cc3)C(=O)C2=CN1CC(C)C (stereo unspecified) | inactive
33 | COC(=O)CCCC1=CC2=CC(=O)C(C)(OC(=O)c3cccs3)C(=O)C2=CN1Cc1ccc2c(c1)OCO2 (stereo unspecified) | inactive
34 | COC(=O)C1=C(C(=O)OC)[C@@H]2N(C)c3ccccc3[C@@]23C[C@@H](C(=O)OC)N(S(=O)(=O)c2ccc(C#N)cc2)C3=N1 | inactive
35 | CC1(OC(=O)CCc2ccccc2)C(=O)C=C2C=C(c3ccc(C#N)cc3)N(CCc3ccccn3)C=C2C1=O (stereo unspecified) | inactive
36 | COC/C=C/C1=CC2=CC(=O)C(C)(OC(=O)c3cnc4ccccc4n3)C(=O)C2=CN1C(CO)CO (stereo unspecified) | inactive
